# Inconclusive results are not listed. The source made the active and inactive calls. Rule for the calls, unless noted: active = hit-call score of the fitted dose curve at least 0.9, where 1 is the maximum; inactive = score below 0.9.
# Columns and labels:
# [1] = APR_HepG2_CellCycleArrest_24hr: Apredica 24-hour HepG2 Assay for Cell Cycle Arrest (AID 2282905); conditions: imaging, actives raise or lower the signal;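 note: cell cycle arrest scored as ratio of 2N to 4N nuclear DNA content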
# Procedure, shortened: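 HepG2 cells were exposed to compounds at 0.39–200 uM (ten concentrations, duplicate) in 0.5% v/v DMSO for 24 hr. After formaldehyde fixation and Triton permeabilization, Hoechst 33342-stained nuclei were imaged at 20x; DNA content was quantified, with bidirectional fitting against DMSO.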
# [2] = APR_HepG2_NuclearSize_24hr: Apredica 24-hour HepG2 Assay for Nuclear Size (AID 2282907); conditions: high-content imaging, actives raise or lower the signal
# Procedure, shortened: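 HepG2 human liver cells were exposed for 24 hr to compounds at 0.39–200 uM (ten concentrations, duplicate) in 0.5% v/v DMSO. They were then formaldehyde-fixed, Triton-permeabilized and Hoechst 33342-stained, and nuclear diameter was imaged at 20x. Bidirectional fits were made against DMSO.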
# [3] = APR_HepG2_CellLoss_24hr: Apredica 24-hour HepG2 Assay for Cell Loss (AID 2282908); conditions: high-content imaging;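 for AC50: fit in both directions so a hit may be cell loss or gain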
# Procedure, shortened: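 Compounds were tested at 0.39–200 uM in duplicate with 0.5% v/v DMSO final. Cells were then fixed in 3.7% formaldehyde, Hoechst 33342 nuclei were imaged at 20x by HCS, and cell number was fitted bidirectionally against DMSO.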
# [4] = APR_HepG2_MicrotubuleCSK_24hr: Apredica 24-hour HepG2 Assay for Microtubule CSK Stabilty (AID 2282909); conditions: HepG2 microtubule cytoskeleton imaging, actives raise or lower the signal
# Procedure, shortened: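 HepG2 cells exposed 24 h to compounds at 0.39–200 uM (duplicate, 0.5% v/v DMSO final), then fixed, permeabilized and immunostained for alpha-tubulin with Hoechst 33342. Cytoskeleton imaged at 20x; bidirectional fit versus DMSO baseline.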
# [5] = APR_HepG2_MitoticArrest_24hr: Apredica 24-hour HepG2 Assay for Mitotic Arrest (AID 2282910); conditions: high-content imaging, actives raise or lower the signal
# Procedure, shortened: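 HepG2 cells, 24 h exposure at 0.39-200 uM (10 concentrations, duplicate, 0.5% DMSO). Fixed, stained for phospho-histone H3 with Hoechst; imaged by high-content microscopy, bidirectional fit versus DMSO.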
# [6] = APR_HepG2_MitoMembPot_24hr: Apredica 24-hour HepG2 Assay for Mitochondrial Membrane Potential (AID 2282911); conditions: imaging, actives raise or lower the signal
# Procedure, shortened: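 Cells are dosed for 24 hr across 0.39 to 200 uM with solvent held at 0.5% DMSO. They are then stained with 250 nM MitoTracker Red CMXRos for 30 min, fixed in 3.7% formaldehyde and imaged.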
# [7] = APR_HepG2_MitoMass_24hr: Apredica 24-hour HepG2 Assay for Mitochondrial Mass (AID 2282912); conditions: high-content imaging, actives raise or lower the signal
# Procedure, shortened: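 Human HepG2 liver cells were exposed for 24 hr to compounds at 0.39–200 uM (duplicates, 0.5% v/v DMSO final). They were stained live with 250 nM MitoTracker Red CMXRos for 30 min, fixed in 3.7% formaldehyde, and imaged by HCS fluorescence; signals were fitted bidirectionally against DMSO.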
# [8] = APR_HepG2_p53Act_24hr: Apredica 24-hour HepG2 Assay for p53 Activation (AID 2282913); conditions: high-content imaging, actives raise or lower the signal;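 note: p53 protein immunofluorescence averaged per cell in HepG2 with Hoechst nuclei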
# Procedure, shortened: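 Human HepG2 liver cells; 24 hr cpd treatment, 0.39–200 uM, 0.5% DMSO final. Fixed in 3.7% formaldehyde, permeabilized with 0.5% Triton X-100, stained with anti-p53/Cy5 plus Hoechst 33342. Six images per well at 20x; gain or loss vs DMSO.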
# [9] = APR_HepG2_CellCycleArrest_72hr: Apredica 72-hour HepG2 Assay for Cell Cycle Arrest (AID 2282914); conditions: high-content imaging, actives raise or lower the signal
# Procedure, shortened: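 Read-out is Hoechst-stained nuclear DNA content measured by automated fluorescence imaging (20x, six images per well), fitted in both directions relative to DMSO. Human HepG2 liver cells received 0.39–200 uM compound for 72 hr at 0.5% v/v DMSO.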
# [10] = APR_HepG2_CellLoss_72hr: Apredica 72-hour HepG2 Assay for Cell Loss (AID 2282915); conditions: high-content imaging
# Procedure, shortened: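 HepG2 cells exposed 72 h to compound at 0.39–200 uM (10 concentrations, duplicate) in 0.5% DMSO. Fixed with 3.7% formaldehyde and Hoechst 33342-stained. Imaged at 20x; nuclear count gives cell number, fitted bidirectionally versus DMSO.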
# [11] = APR_HepG2_P-H2AX_72hr: Apredica 72-hour HepG2 Assay for H2AX Phosphorylation (AID 2282916); conditions: imaging, actives raise or lower the signal;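 note: phospho-histone H2A.x immunostain intensity per cell marking DNA damage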
# Procedure, shortened: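 HepG2 human liver cells were exposed for 72 hr to compounds at 0.39–200 uM (10 concentrations, duplicate per plate) in 0.5% v/v DMSO. Fixed, permeabilized cells were immunolabeled for phospho-histone H2A.x with Hoechst 33342 and imaged by HCS fluorescence; bidirectional fit versus DMSO.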
# [12] = APR_HepG2_MitoMembPot_72hr: Apredica 72-hour HepG2 Assay for Mitochondrial Membrane Potential (AID 2282917); conditions: imaging, actives raise or lower the signal
# Procedure, shortened: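 HepG2 cells dosed 72 hr with compound at 0.39–200 uM in duplicate, 0.5% v/v DMSO final. Mitochondria stained with 250 nM MitoTracker Red CMXRos for 30 min before formaldehyde fixation, imaged by high-content fluorescence; bidirectional fit versus DMSO.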
# [13] = APR_HepG2_MitoticArrest_72hr: Apredica 72-hour HepG2 Assay for Mitotic Arrest (AID 2282918); conditions: high-content imaging, actives raise or lower the signal
# Procedure, shortened: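 Read-out is phospho-histone H3 immunofluorescence with Hoechst nuclear segmentation, imaged at 20x. Human HepG2 liver cells received ten concentrations (0.39–200 uM, final DMSO 0.5% v/v) for 72 hr before fixation. Gain or loss of signal was fitted relative to DMSO.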
# [14] = APR_HepG2_MicrotubuleCSK_72hr: Apredica 72-hour HepG2 Assay for Microtubule CSK Stabilty (AID 2282919); conditions: HepG2 microtubule cytoskeleton, high-content imaging, actives raise or lower the signal
# Procedure, shortened: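 HepG2 cells were exposed 72 hr to compound at 0.39–200 uM in duplicate (0.5% DMSO final), then fixed and permeabilized. Alpha-tubulin immunofluorescence was imaged by high-content microscopy, with bidirectional fitting against DMSO and taxol as positive control.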
# [15] = APR_HepG2_P-H2AX_24hr: Apredica 24-hour HepG2 Assay for H2AX Phosphorylation (AID 2282920); conditions: high-content imaging, actives raise or lower the signal
# Procedure, shortened: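 HepG2, 24 hr, cpd 0.39–200 uM (10 conc, duplicate), DMSO 0.5% v/v final. Fix 3.7% formaldehyde, Triton X-100 permeabilize, anti-phospho-H2A.x 1:200 + Hoechst 2 ug/mL. Imaged, bidirectional fit vs DMSO.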
# [16] = APR_HepG2_StressKinase_72hr: Apredica 72-hour HepG2 Assay for Stress Kinase (AID 2282921); conditions: HepG2 stress kinase (phospho-c-Jun) imaging, actives raise or lower the signal
# Procedure, shortened: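 Cells were exposed for 72 h to ten concentrations (0.39–200 uM, duplicate) at 0.5% v/v DMSO final, then fixed with 3.7% formaldehyde, permeabilized and immunostained for phospho-c-Jun (Cy3 secondary) with Hoechst nuclear counterstain.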
# [17] = APR_HepG2_StressKinase_24hr: Apredica 24-hour HepG2 Assay for Stress Kinase (AID 2282922); conditions: HepG2 stress kinase (phospho-c-Jun) imaging, actives raise or lower the signal
# Procedure, shortened: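 HepG2 cells exposed 24 h to 0.39–200 uM compound in duplicate (0.5% v/v DMSO final). Cells fixed in 3.7% formaldehyde, permeabilized and immunostained for phospho-c-Jun; read by high-content fluorescence imaging, fitted bidirectionally against DMSO.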
# [18] = APR_HepG2_p53Act_72hr: Apredica 72-hour HepG2 Assay for p53 Activation (AID 2282923); conditions: high-content imaging, actives raise or lower the signal;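 note: average cellular p53 protein immunofluorescence intensity in HepG2 cells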
# Procedure, shortened: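 Cells were dosed for 72 hr with compounds at 0.39–200 uM in duplicate (final DMSO 0.5% v/v), then fixed in 3.7% formaldehyde, permeabilized with Triton X-100 and immunostained for p53 (Cy5) with Hoechst 33342 nuclear counterstain.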
# [19] = APR_HepG2_MitoMass_72hr: Apredica 72-hour HepG2 Assay for Mitochondrial Mass (AID 2282924); conditions: high-content imaging, actives raise or lower the signal;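 note: MitoTracker Red CMXRos stain intensity per cell imaged as mitochondrial mass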
# Procedure, shortened: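 HepG2 cells dosed 72 hr at 0.39–200 uM (0.5% DMSO), in duplicate. MitoTracker Red CMXRos 250 nM loaded 30 min before formaldehyde fixation; high-content fluorescence imaging, bidirectional fit versus DMSO.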
# [20] = ACEA_ER_80hr: ACEA Biosciences xCELLigence Real-Time Cell Analysis on Estrogen Receptor Agonism for Proliferation (AID 2282667; active = hit-call score of the fitted dose curve at least 0.9, where 1 is the maximum); conditions: T47D proliferation, impedance (xCELLigence), 80 h
# Procedure, shortened: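 Real-time electrical impedance tracked growth of the human breast line T47D, with the 80 h post-dosing value used. Dosing spanned eight 1:4 steps down from a 100 uM final top concentration, run in duplicate.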
smiles,measurement,setting,value
CCCc1cc(=O)[nH]c(=S)[nH]1,outcome,[1],inactive
same,outcome,[2],inactive
same,outcome,[3],inactive
same,outcome,[4],inactive
same,outcome,[5],inactive
same,outcome,[6],inactive
same,outcome,[7],inactive
same,outcome,[8],inactive
same,outcome,[9],inactive
same,outcome,[10],inactive
same,outcome,[11],inactive
same,outcome,[12],inactive
same,outcome,[13],inactive
same,outcome,[14],inactive
same,outcome,[15],inactive
same,outcome,[16],inactive
same,outcome,[17],inactive
same,outcome,[18],inactive
same,outcome,[19],inactive
CCCCCCCCCCCCCO,outcome,[1],inactive
same,outcome,[2],inactive
same,AC50,[3],138 µM (active)
same,AC50,[4],117 µM (active)
same,AC50,[5],107 µM (active)
same,outcome,[6],inactive
same,outcome,[7],inactive
same,outcome,[8],inactive
same,AC50,[9],52.3 µM (active)
same,AC50,[10],113 µM (active)
same,AC50,[11],108 µM (active)
same,AC50,[12],120 µM (active)
same,AC50,[13],104 µM (active)
same,outcome,[14],inactive
same,outcome,[15],inactive
same,outcome,[16],inactive
same,outcome,[17],inactive
same,outcome,[18],inactive
same,outcome,[19],inactive
Cc1ccc(C)c(C)c1,outcome,[1],inactive
same,outcome,[2],inactive
same,outcome,[3],inactive
same,outcome,[4],inactive
same,outcome,[5],inactive
same,outcome,[6],inactive
same,outcome,[7],inactive
same,outcome,[8],inactive
same,outcome,[9],inactive
same,outcome,[10],inactive
same,outcome,[11],inactive
same,outcome,[12],inactive
same,outcome,[13],inactive
same,outcome,[14],inactive
same,outcome,[15],inactive
same,outcome,[16],inactive
same,outcome,[17],inactive
same,outcome,[18],inactive
same,outcome,[19],inactive
COc1ccc(S(=O)(=O)N2C(=O)[C@@](c3ccccc3OC)(N3C[C@H](O)C[C@H]3C(=O)N(C)C)c3cc(Cl)ccc32)c(OC)c1,outcome,[20],inactive
same,AC50,[1],86.2 µM (active)
same,AC50,[2],93.2 µM (active)
same,AC50,[3],92.4 µM (active)
same,outcome,[4],inactive
same,AC50,[5],63 µM (active)
same,outcome,[6],inactive
same,AC50,[7],78.1 µM (active)
same,AC50,[8],68.6 µM (active)
same,AC50,[10],61 µM (active)
same,AC50,[11],106 µM (active)
same,outcome,[12],inactive
same,AC50,[13],40.7 µM (active)
same,AC50,[15],68.2 µM (active)
same,AC50,[16],100 µM (active)
same,outcome,[17],inactive
same,AC50,[18],100 µM (active)
same,AC50,[19],65.7 µM (active)
COc1cc(C=O)ccc1O,outcome,[1],inactive
same,outcome,[2],inactive
same,outcome,[3],inactive
same,outcome,[4],inactive
same,outcome,[5],inactive
same,outcome,[6],inactive
same,outcome,[7],inactive
same,outcome,[8],inactive
same,outcome,[9],inactive
same,outcome,[10],inactive
same,outcome,[11],inactive
same,outcome,[12],inactive
same,outcome,[13],inactive
same,outcome,[14],inactive
same,outcome,[15],inactive
same,outcome,[16],inactive
same,outcome,[17],inactive
same,outcome,[19],inactive
Nc1ccc(S(=O)(=O)c2ccc(N)cc2)cc1,outcome,[20],inactive
same,outcome,[1],inactive
same,outcome,[2],inactive
same,outcome,[3],inactive
same,outcome,[4],inactive
same,outcome,[5],inactive
same,outcome,[6],inactive
same,outcome,[7],inactive
same,outcome,[8],inactive
same,outcome,[10],inactive
same,outcome,[11],inactive
same,outcome,[12],inactive
same,outcome,[13],inactive
same,outcome,[14],inactive
same,outcome,[15],inactive
same,outcome,[16],inactive
same,outcome,[17],inactive
same,outcome,[19],inactive
CCOC(=O)CCC(=O)OCC,outcome,[20],inactive
same,outcome,[1],inactive
same,outcome,[2],inactive
same,outcome,[3],inactive
same,outcome,[4],inactive
same,outcome,[5],inactive
same,outcome,[6],inactive
same,outcome,[7],inactive
same,outcome,[8],inactive
same,outcome,[10],inactive
same,outcome,[11],inactive
same,outcome,[12],inactive
same,outcome,[13],inactive
same,outcome,[15],inactive
same,outcome,[16],inactive
same,outcome,[17],inactive
same,outcome,[18],inactive
same,outcome,[19],inactive

# From PubChem BioAssay (EPA / NIEHS)
